Test results taken from PubChem BioAssay (NCI).
Compounds without any hit were thinned out: in the full panel of roughly 83,000, 20% have a hit.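 48-hour exposure, single concentration, 96-well plates; percent growth endpoint where 0 means no net growth. Active: below 10.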 Values without a mark were called inactive. The source made the active and inactive calls.

These molecules were tested on HL-60(TB) leukemia (assay: NCI-60 one-dose screen, 48 h (100 = growth as untreated, 0 = no growth, -100 = all killed)). Details: 10 µM unless noted.
`COc1cc(/C=C/C(=O)c2ccc(C)cc2)ccc1Oc1nc(Nc2ccc(F)cc2)nc(N(C)C)n1` was tested, and the growth was 41.7%.
`CCOC(=O)/C(F)=C/C1CC1C1CCN(C(=O)OC(C)(C)C)CC1` (stereo not given) gave a growth of 102%.
For `O=C1/C(=C/C2=Cc3ccccc3OC2)SC(=S)N1c1ccccc1F`, the growth was 87.9%.
For `CN1CCN(Cc2ccc(NC(=O)c3cncc(C#Cc4cnc5ccc(N[C@@H]6CCOC6)nn45)c3)cc2C(F)(F)F)CC1`, the growth was -57.9% (active).
`C#CCOc1ccc(/C=N/Nc2nc(-c3cc4cc(OC)ccc4oc3=O)cs2)cc1OC` showed a growth of 76.1%.
`C#CCNC(=O)CCC(=O)OC[C@]12CC[C@@H](C(=C)C)[C@@H]1C1CC[C@@H]3[C@@]4(C)CCCNC(C)(C)[C@@H]4CC[C@@]3(C)[C@]1(C)CC2` (stereo not given in full) was tested, and the growth was -39% (active).
For `CCOc1ccccc1[C@H]1C(C(=O)c2ccc(Cl)cc2)C2(N[C@@H]1c1ccccc1)C(=O)Nc1ccc(Cl)cc12` (stereo not given in full), the growth was 18.2%.
In the case of `Cc1ccc(C(=O)Nc2ccc(-n3c(C)nc4c(cnn4-c4ccccc4)c3=O)cc2)cc1`, the growth is reported as 51.4%.
`COc1cc2oc(-c3cccc(C(=O)Nc4ccc(Cl)cc4)c3)cc(=O)c2c(OCCNC(=O)[C@@H](N)CO)c1OC` was tested, and the growth was -29.2% (active).
Work on `COc1cc(/C=C/C(=O)c2ccc(C(F)(F)F)cc2)ccc1Oc1nc(Nc2ccc(F)cc2)nc(N(C)C)n1` yielded a growth of 80%.
Work on `COc1cc(-c2nc3ccc(C)cc3[nH]2)ccc1OCc1nnc(-c2ccccc2Br)o1` yielded a growth of 69.5%.
Work on `O=C(O)Cn1c(O)c(/C=C2/C=c3cc4c(cc3=NC2=O)OCCO4)sc1=S` yielded a growth of 100%.
In the case of `C=CCSc1nnc(-c2ccc(-c3nc4ccc(Cl)cc4[nH]3)cc2)o1`, the growth is reported as 29.8%.
With `N#Cc1c(-c2cccc(O)c2O)cc(-c2ccc3ccccc3c2)[nH]c1=O` the growth was 56.6%.
For `COc1ccc2nc(NC(=O)c3ccc(N(C)C)cc3)sc2c1`, the growth was 51.5%.
With `COc1ccc2nc(Cl)c(-c3cc(-c4ccccc4)nc(N)n3)cc2c1` the growth was -37.5% (active).
For `O=C1NC(=NC23CC4CC(CC(C4)C2)C3)N/C1=C\c1ccc2ncsc2c1`, the growth was -16.1% (active).
With `COc1cncc(-c2ccc3ncnc(N4CCc5ccc(Cl)cc54)c3c2)c1` the growth was -33.4% (active).
For `Cc1cc(=O)oc2cc(OCC(O)CNN3C(=O)c4cccc5c(N6CCN(C)CC6)ccc(c45)C3=O)ccc12` (stereo not given), the growth was 113%.
`COc1cc2oc(-c3cccc(NC(=O)[C@H](Cc4ccccc4)NC(=O)OC(C)(C)C)c3)cc(=O)c2c(OC)c1OC` showed a growth of 22.9%.
In the case of `Cc1cc2c(cc1Cl)C(=O)/C(=C/c1ccccc1)O2`, the growth is reported as -13.7% (active).
In the case of `Clc1ccccc1Nc1nnc(-c2c[nH]c3ccccc23)o1`, the growth is reported as -0.476% (active).
For `O=C(Cn1c(/C=C/c2ccccc2)nc2ccccc2c1=O)Nc1ccccc1`, the growth was 64.7%.
`O=C(CSc1nnc(-c2c[nH]c3ccccc23)n1-c1ccccc1)c1ccccc1` showed a growth of 87.2%.
`CCCCSc1nc(Nc2ccc(C(C)=O)cc2)c(C#N)c(-c2ccc(OC)cc2)n1` was tested, and the growth was 88%.
`CN(C)c1nc(NCCNS(=O)(=O)c2ccc(C3=Nc4c(N)nc(N)nc4NC(c4ccc(C(F)(F)F)cc4)C3)cc2)nc(Nc2ccc(F)cc2)n1` (stereo not given) was tested, and the growth was -13.7% (active).
With `NS(=O)(=O)c1ccc(CCNC(=O)CSc2ccc(-c3ccc(Br)cc3)nn2)cc1` the growth was 55.4%.
With `COc1cccc(-c2c(C#N)c(-c3ccc(Cl)cc3)nc3n[nH]c(-c4ccc(Cl)cc4)c23)c1` the growth was 7.69% (active).
Work on `N#Cc1c(NC(=O)c2cccc(C(F)(F)F)c2)sc2c1CCC(O)=C2` yielded a growth of 30%.
`CCNCCCn1c2c(c3cc(OC)c(OC)cc3c1=O)C(=O)c1cc3c(nc1-2)OCO3` showed a growth of 55.1%.
Molecule `N#Cc1ccc(C(=O)Nn2c(N)cc3ccccc3c2=O)cc1` has a growth of 98.5%.
With `CN1CCc2c(sc3ncnc(N/N=C/c4cn(-c5ccccc5)nc4-c4ccc(Br)cc4)c23)C1` the growth was -4.94% (active).
Work on `O=C1Nc2ccc(Cl)cc2/C1=C/c1ccc(OCc2ccc(Br)cc2F)cc1` yielded a growth of 83.2%.
Molecule `CC(C)c1sc(NC(=O)c2cc(NC(=O)c3cc(NC(=O)c4nccn4C)cn3C)cn2C)nc1C(=O)NCCCN(C)C` has a growth of 47.1%.
`COc1cc2c(c(OC)c1OC)C(=O)CC(c1cccc(NC(=O)c3cc(NC(=O)[C@@H](N)CO)ccc3C)c1)O2` (stereo not given in full) gave a growth of 101%.
